Measurements published in PubChem BioAssay AID1159580 (chemical genetic matrix, 2015).
Screen size: about 5,500 compounds; about 2,000 (36%) were called active. Inconclusive results (about 18%) are left out. Cut-off read from the data, not from the text of the source: active = normalized growth mostly below about 0.91 (no sharp cut-off); inconclusive = no clear call, values can overlap the other calls; inactive = mostly above about 0.92. The list shows a part of the results.

Assay: chemical genetic growth profiling, strain panel (AID 1159580);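 note: tested at 20 µM; growth read once vehicle control cultures reached saturation at 30 °C; 1 = growth at the plate median or of vehicle wells; lower values mean less growth of the strain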
Settings: growth OD
[1] = S. cerevisiae deletion strains, locus YAR019C, strain CDC15, hits give low values
[2] = S. cerevisiae deletion strains, locus YBL105C, strain PKC1, hits give low values
[3] = S. cerevisiae deletion strains, locus YBR135W, strain CKS1, hits give low values
[4] = S. cerevisiae deletion strains, locus YBR136W, strain MEC1, hits give low values
[5] = S. cerevisiae deletion strains, locus YBR160W, strain CDC28, hits give low values
[6] = S. cerevisiae deletion strains, locus YDL017W, strain CDC7, hits give low values
[7] = S. cerevisiae deletion strains, locus YDL028C, strain MPS1, hits give low values
[8] = S. cerevisiae deletion strains, locus YDL101C, strain DUN1, hits give low values
[9] = S. cerevisiae deletion strains, locus YDL108W, strain KIN28, hits give low values
[10] = S. cerevisiae deletion strains, locus YDL132W, strain cdc53, hits give low values
[11] = S. cerevisiae deletion strains, locus YDL214C, strain PRR2, hits give low values
[12] = S. cerevisiae deletion strains, locus YDR052C, strain DBF4, hits give low values
[13] = S. cerevisiae deletion strains, locus YDR054C, strain cdc34, hits give low values
[14] = S. cerevisiae deletion strains, locus YDR226W, strain ADK1, hits give low values
[15] = S. cerevisiae deletion strains, locus YDR477W, strain SNF1, hits give low values
[16] = S. cerevisiae deletion strains, locus YER123W, strain YCK3, hits give low values
[17] = S. cerevisiae deletion strains, locus YER133W, strain GLC7, hits give low values
[18] = S. cerevisiae deletion strains, locus YFL009W, strain cdc4, hits give low values
[19] = S. cerevisiae deletion strains, locus YFL029C, strain CAK1, hits give low values
[20] = S. cerevisiae deletion strains, locus YFR003C, strain YPI1, hits give low values
[21] = S. cerevisiae deletion strains, locus YFR019W, strain FAB1, hits give low values
[22] = S. cerevisiae deletion strains, locus YFR028C, strain CDC14, hits give low values
[23] = S. cerevisiae deletion strains, locus YGR040W, strain KSS1, hits give low values
[24] = S. cerevisiae deletion strains, locus YGR052W, strain FMP48, hits give low values
[25] = S. cerevisiae deletion strains, locus YGR092W, strain DBF2, hits give low values
[26] = S. cerevisiae deletion strains, locus YHR030C, strain SLT2, hits give low values
[27] = S. cerevisiae deletion strains, locus YHR079C, strain IRE1, hits give low values
[28] = S. cerevisiae deletion strains, locus YHR082C, strain KSP1, hits give low values
[29] = S. cerevisiae deletion strains, locus YHR205W, strain SCH9, hits give low values
[30] = S. cerevisiae deletion strains, locus YIL147C, strain SLN1, hits give low values
[31] = S. cerevisiae deletion strains, locus YJL095W, strain BCK1, hits give low values
[32] = S. cerevisiae deletion strains, locus YJL128C, strain PBS2, hits give low values
[33] = S. cerevisiae deletion strains, locus YJL157C, strain FAR1, hits give low values
[34] = S. cerevisiae deletion strains, locus YJR016C, strain ILV3, hits give low values
[35] = S. cerevisiae deletion strains, locus YJR066W, strain TOR1 (second series), hits give low values
[36] = S. cerevisiae deletion strains, locus YJR066W, strain TOR1, hits give low values
[37] = S. cerevisiae deletion strains, locus YKL048C, strain ELM1, hits give low values
[38] = S. cerevisiae deletion strains, locus YKL067W, strain YNK1, hits give low values
[39] = S. cerevisiae deletion strains, locus YKL101W, strain HSL1, hits give low values
[40] = S. cerevisiae deletion strains, locus YKL193C, strain SDS22, hits give low values
[41] = S. cerevisiae deletion strains, locus YKL203C, strain TOR2, hits give low values
[42] = S. cerevisiae deletion strains, locus YLR113W, strain HOG1, hits give low values
[43] = S. cerevisiae deletion strains, locus YLR133W, strain CKI1, hits give low values
[44] = S. cerevisiae deletion strains, locus YLR403W, strain SFP1, hits give low values
[45] = S. cerevisiae deletion strains, locus YML070W, strain DAK1, hits give low values
[46] = S. cerevisiae deletion strains, locus YMR001C, strain CDC5, hits give low values
[47] = S. cerevisiae deletion strains, locus YMR205C, strain PFK2 (second series), hits give low values
[48] = S. cerevisiae deletion strains, locus YMR277W, strain FCP1, hits give low values
[49] = S. cerevisiae deletion strains, locus YNL006W, strain LST8, hits give low values
[50] = S. cerevisiae deletion strains, locus YNL020C, strain ARK1, hits give low values
[51] = S. cerevisiae deletion strains, locus YNL161W, strain CBK1, hits give low values
[52] = S. cerevisiae deletion strains, locus YNL183C, strain NPR1, hits give low values
[53] = S. cerevisiae deletion strains, locus YNL207W, strain RIO2, hits give low values
[54] = S. cerevisiae deletion strains, locus YNL222W, strain SSU72, hits give low values
[55] = S. cerevisiae deletion strains, locus YNL307C, strain MCK1 (second series), hits give low values
[56] = S. cerevisiae deletion strains, locus YOL078W, strain AVO1, hits give low values
[57] = S. cerevisiae deletion strains, locus YOL136C, strain PFK27, hits give low values
[58] = S. cerevisiae deletion strains, locus YOR061W, strain CKA2, hits give low values
[59] = S. cerevisiae deletion strains, locus YOR119C, strain RIO1, hits give low values
[60] = S. cerevisiae deletion strains, locus YOR231W, strain MKK1, hits give low values
[61] = S. cerevisiae deletion strains, locus YOR329C, strain SCD5, hits give low values
[62] = S. cerevisiae deletion strains, locus YPL031C, strain PHO85, hits give low values
[63] = S. cerevisiae deletion strains, locus YPL153C, strain RAD53, hits give low values
[64] = S. cerevisiae deletion strains, locus YPL204W, strain HRR25, hits give low values
[65] = S. cerevisiae deletion strains, locus YPL209C, strain IPL1, hits give low values
[66] = S. cerevisiae deletion strains, locus YPL256C, strain CLN2, hits give low values
[67] = S. cerevisiae deletion strains, locus YPR025C, strain CCL1, hits give low values
[68] = S. cerevisiae deletion strains, locus YPR106W, strain ISR1, hits give low values
[69] = S. cerevisiae deletion strains, locus YPR111W, strain DBF20, hits give low values
[70] = S. cerevisiae deletion strains, strain NNK1, hits give low values
[71] = S. cerevisiae deletion strains, strain TSCII, hits give low values

Measured: normalized growth

O=[N+]([O-])c1ccc2oc(C(O)c3ccc(-c4ccccc4)cc3)cc2c1 (stereo not drawn)
active: [26] 0.786
inactive: [1] 0.989 | [2] 0.976 | [3] 0.978 | [4] 0.975 | [5] 0.985 | [6] 0.979 | [7] 0.987 | [8] 0.975 | [9] 0.969 | [10] 0.996 | [11] 0.84 | [12] 0.982 | [13] 0.995 | [14] 0.999 | [15] 0.849 | [16] 0.805 | [17] 0.863 | [18] 1 | [19] 0.976 | [20] 0.984 | [21] 0.904 | [22] 0.997 | [23] 0.859 | [24] 0.926 | [25] 0.802 | [27] 0.896 | [28] 0.86 | [29] 0.967 | [30] 0.968 | [31] 0.905 | [32] 1.05 | [33] 0.822 | [34] 0.977 | [35] 0.751 | [36] 0.829 | [37] 0.979 | [38] 0.872 | [39] 0.982 | [40] 0.98 | [41] 0.924 | [42] 0.882 | [43] 0.877 | [44] 0.902 | [45] 0.835 | [46] 0.982 | [47] 0.882 | [48] 0.994 | [49] 0.987 | [50] 0.854 | [51] 0.984 | [52] 0.919 | [53] 0.979 | [54] 0.976 | [55] 0.936 | [56] 0.993 | [57] 0.849 | [58] 0.75 | [59] 0.904 | [60] 0.892 | [61] 0.985 | [62] 0.848 | [63] 0.821 | [64] 0.88 | [65] 0.977 | [66] 0.96 | [67] 0.985 | [68] 1 | [69] 1.03 | [70] 0.997 | [71] 0.987

O=C(c1ccc(-c2ccccc2)cc1)c1cc2cc([N+](=O)[O-])ccc2o1
inactive: S. cerevisiae deletion strains, locus YAL013W, strain DEP1, hits give low values 1 | S. cerevisiae deletion strains, locus YBR229C, strain ROT2, hits give low values 0.993 | [8] 1.02 | S. cerevisiae deletion strains, locus YDR150W, strain NUM1, hits give low values 0.99 | S. cerevisiae deletion strains, locus YEL061C, strain CIN8, hits give low values 1.01 | S. cerevisiae deletion strains, locus YGR078C, strain PAC10, hits give low values 1.01 | [26] 1.01 | S. cerevisiae deletion strains, locus YHR087W, strain rtc3, hits give low values 1.01 | S. cerevisiae deletion strains, locus YJR043C, strain POL32, hits give low values 0.997 | S. cerevisiae deletion strains, locus YJR075W, strain HOC1, hits give low values 1.03 | S. cerevisiae deletion strains, locus YKL190W, strain CNB1, hits give low values 0.993 | S. cerevisiae deletion strains, locus YLR039C, strain RIC1, hits give low values 0.986 | S. cerevisiae deletion strains, locus YLR058C, strain SHM2 (second series), hits give low values 0.993 | S. cerevisiae deletion strains, locus YLR085C, strain ARP6, hits give low values 1 | S. cerevisiae deletion strains, locus YLR262C, strain YPT6, hits give low values 0.981 | S. cerevisiae deletion strains, locus YML094W, strain GIM5, hits give low values 1.07 | S. cerevisiae deletion strains, locus YMR219W, strain ESC1, hits give low values 1 | S. cerevisiae deletion strains, locus YMR263W, strain SAP30, hits give low values 1.04 | S. cerevisiae deletion strains, locus YNL153C, strain GIM3, hits give low values 1.01 | S. cerevisiae deletion strains, locus YNL298W, strain CLA4 (second series), hits give low values 0.996 | S. cerevisiae deletion strains, locus YNL322C, strain KRE1, hits give low values 1.01 | S. cerevisiae deletion strains, locus YNR030W, strain Alg12, hits give low values 1 | S. cerevisiae deletion strains, locus YPL055C, strain LGE1, hits give low values 1.01 | S. cerevisiae deletion strains, locus YPL241C, strain CIN2, hits give low values 1.07 | S. cerevisiae deletion strains, locus YPR135W, strain CTF4, hits give low values 1.12 | S. cerevisiae strains, strain wild type, hits give low values 0.987

O=[N+]([O-])c1ccc2oc(C(O)c3cccc(Cl)c3)cc2c1 (stereo not drawn)
inactive: [1] 0.947 | [2] 0.948 | [3] 0.943 | [4] 0.957 | [5] 0.947 | [6] 0.949 | [7] 0.954 | [8] 0.937 | [9] 0.949 | [10] 0.936 | [11] 0.942 | [12] 0.953 | [13] 0.951 | [14] 0.952 | [15] 0.957 | [16] 0.94 | [17] 0.96 | [18] 0.945 | [19] 0.946 | [20] 0.948 | [21] 0.931 | [22] 0.949 | [23] 0.964 | [24] 1.05 | [25] 0.907 | [26] 1.08 | [27] 1.02 | [28] 1.06 | [29] 0.931 | [30] 0.96 | [31] 1.04 | [32] 0.91 | [33] 0.932 | [34] 0.954 | [35] 0.93 | [36] 1.09 | [37] 0.93 | [38] 0.942 | [39] 0.934 | [40] 0.946 | [41] 1.03 | [42] 0.893 | [43] 0.935 | [44] 0.939 | [45] 0.94 | [46] 0.945 | [47] 0.944 | [48] 0.952 | [49] 0.954 | [50] 0.929 | [51] 0.956 | [52] 1.04 | [53] 0.944 | [54] 0.947 | [55] 0.925 | [56] 0.946 | [57] 0.95 | [58] 0.922 | [59] 0.992 | [60] 1.01 | [61] 0.948 | [62] 0.953 | [63] 0.955 | [64] 0.954 | [65] 0.946 | [66] 0.996 | [67] 0.953 | [68] 0.961 | [69] 0.948 | [70] 0.934 | [71] 0.944
